Reference: PubChem BioAssay AID652142 (Molecular Libraries Program, Specialized Chemistry Center, …, 2013)
Among all 2,400 compounds or so, fewer than 10 were called active. How the calls were made is not given here. Only a sample is shown.

Target: Rac GTPase-activating protein 1 (Homo sapiens) (UniProt Q9H0H5)
Test: inhibition of MgcRacGAP-stimulated Rac1 GTP hydrolysis – biochemical, inorganic phosphate detection, orthogonal assay, confirmation (AID 652142)
Details: MgcRacGAP/Rac1F28L GTP hydrolysis, Biomol green phosphate; active compounds read high

Rac GTPase-activating protein 1 (Homo sapiens), sequence (Q9H0H5 whole entry, looked up): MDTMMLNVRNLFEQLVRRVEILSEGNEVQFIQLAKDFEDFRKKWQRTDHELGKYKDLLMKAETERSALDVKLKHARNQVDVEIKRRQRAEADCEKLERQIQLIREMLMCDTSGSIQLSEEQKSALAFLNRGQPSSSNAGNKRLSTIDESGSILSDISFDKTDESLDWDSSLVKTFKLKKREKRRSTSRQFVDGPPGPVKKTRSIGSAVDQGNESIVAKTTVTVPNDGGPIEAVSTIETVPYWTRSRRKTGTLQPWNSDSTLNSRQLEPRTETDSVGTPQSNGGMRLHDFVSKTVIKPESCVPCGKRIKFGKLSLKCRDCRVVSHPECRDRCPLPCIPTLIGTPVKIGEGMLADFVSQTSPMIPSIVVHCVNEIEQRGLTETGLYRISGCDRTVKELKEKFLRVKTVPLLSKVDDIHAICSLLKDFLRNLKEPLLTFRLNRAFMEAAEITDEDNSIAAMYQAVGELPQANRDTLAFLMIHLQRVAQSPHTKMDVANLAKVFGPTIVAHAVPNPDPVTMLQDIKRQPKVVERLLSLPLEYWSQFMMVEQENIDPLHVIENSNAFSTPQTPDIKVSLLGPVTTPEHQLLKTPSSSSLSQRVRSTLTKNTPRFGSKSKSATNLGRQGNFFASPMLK

inhibition, inactive:
C/C(=N\Nc1ccc(S(=O)(=O)N2CCCCC2)cn1)c1ccc(O)cc1 27.3%
COc1ccccc1N=NNc1ccccc1OC 28.7%
CC(C)(C)N1C(=O)c2ccc(C(=O)Nc3ccc(O)cc3)cc2C1=O 24.3%
Cn1c(-c2ccc3c(c2)OCO3)cnc1NCc1ccccc1Cl 27.7%
COc1cccc(Nc2nc(-c3ccc(O)cc3)cs2)c1 31.8%
C=CCn1c(=O)/c(=C/c2ccc(O)cc2)s/c1=C(/C#N)c1nnc2n1CCCCC2 18.2%
COc1ccc(CNc2ncc(-c3ccc(F)cc3)n2C)c2ccccc12 17.2%
CCOC(=O)/C(C#N)=C\c1c(OCC)n(CC)c2ccccc12 19.7%
Cc1cccc(C)c1OCCCCN1CCNCC1 32%
CC1(C)OC(=O)C(=NNc2ccc(O)cc2)C(=O)O1 20.7%
CCN(CC)S(=O)(=O)c1cccc(NC(=O)CNC2CCCCCC2)c1 31%
C#CCOCCOCCOCCNc1nc(N2CCN(C(=O)[C@H](CCCCN)n3cc([C@@H](N)CC(C)C)nn3)CC2)nc(N2CCN(C(=O)[C@H](CCCCN)n3cc([C@@H](N)CC(C)C)nn3)CC2)n1 39.7%
COc1cc(/C=C2\SC(=Nc3c(C)n(C)n(-c4ccccc4)c3=O)NC2=O)ccc1O 22.8%
Nc1ccc2nc(-c3ccccc3)[nH]c2c1 26.8%
Oc1ccc(Cl)cc1C=Nc1ccc2c3c(cccc13)CC2 29.6%
Nc1ccc(-c2nc3ccc(N)cc3s2)cc1 22.9%
COc1cc2[nH]c(=S)nc(NCCc3ccc(S(N)(=O)=O)cc3)c2cc1OC 17.7%
Cc1c(O)ccc(/C(Cc2ccc3ccccc3n2)=N\O)c1O 25.3%
Oc1ccc(/C=N/Nc2cc(N3CCOCC3)nc(N3CCOCC3)n2)cc1O 7.37%
Cc1ccccc1-c1ccc(Nc2ccc(N3CCOCC3)cc2)nn1 33.6%
CC1=NN(c2ccccc2)C(=O)/C1=C/C=C/C=C/N(C)C 21.7%
Cc1ccc(C2C=NN(c3ccccc3)C2=O)cc1 (stereo not given) -3.99%
S=c1[nH]c2ccccc2n2c(=S)[nH]nc12 23.8%
O=C1CCCC/C1=C\Nc1ccc(O)cc1 30.3%
O=C(Nc1ccccc1C(=O)N/N=C/c1ccc(O)cc1)c1ccccc1 25.8%
Cc1ccc(Nc2n[nH]c(=S)s2)cc1 23.2%
C#CCOCCOCCOCCNc1nc(N2CCN(C(=O)[C@H](CCCCN)n3cc([C@@H](N)C(C)CC)nn3)CC2)nc(N2CCN(C(=O)[C@H](Cc3cc4ccccc4[nH]3)n3cc([C@@H](N)C(C)CC)nn3)CC2)n1 (stereo not given in full) 54.2%
Fc1ccc(CNc2ccc(N3CCN(Cc4ccccc4)CC3)cc2)cc1 7.97%
Cc1cc(SCC(=O)c2ccc(O)c(O)c2)nc2ccccc12 5.6%
COc1ccc(NC(=O)n2ncc3cc(Cl)ccc32)cc1OC 23.6%
COc1ccc(C(CNC(=O)c2cc3ccccc3cc2O)N2CCOCC2)cc1 (stereo not given) 18%
CC1CCCCN1Cc1c(O)ccc2c(=O)c(-c3nc4ccccc4s3)c(N)oc12 (stereo not given) 30.4%
CCN(CC)CCCC(C)NC(=O)c1c(NC(=O)c2ccccc2)sc2c1CCCC2 (stereo not given) 24.9%
CN(C)CCCN1c2ccc(O)cc2Sc2ccc(Cl)cc21 30.1%
COc1cc(/C=N/NC(=O)c2cccc(NC(=O)c3ccccc3C)c2)ccc1O 19.3%
C/C(=N\NC(=O)c1ccc(O)cc1)c1ccc2c(c1)Nc1ccccc1S2 28.2%
CCOc1cc(CNc2ccc(N3CCCCC3)cc2)cc(Br)c1OCC(=O)NC(C)(C)C 35.1%
Cc1cc(NS(=O)(=O)c2ccc(Nc3nc(-c4ccc(O)cc4)cs3)cc2)no1 23.8%
COC(=O)c1ccc(NC(=S)Nc2ccc(O)cc2)cc1 34.6%
C[C@H]1CCC/C=C/[C@@H]2C[C@H](O)C[C@H]2[C@H](O)[C@H](S(=O)c2ccc(O)cc2)CC(=O)O1 (stereo not given in full) 47.3%
Cc1[nH]nc(-c2ccc(O)c(C)c2O)c1-c1cnn(-c2ccccc2)c1 36.4%
Cn1c(=O)c2c([nH]c(=S)n2CCCc2ccccc2)n(C)c1=O 26.4%
Oc1ccc(N=Nc2ccccc2)cc1 8.73%
O=C1C=C(Nc2ccc(O)cc2)C(=O)c2ccccc21 25.1%
COc1cc(/C=N/Nc2nn3cnnc3c3ccccc23)ccc1O 26.4%
C/C(CC(=O)Nc1ccc(N(C)C)cc1)=N\NC(=O)c1ccc([N+](=O)[O-])cc1Cl 26.5%
COc1cc(/C=N/n2c(C3CCCCC3)n[nH]c2=S)ccc1O 27.2%
Cc1ccc(NC(=O)CN2CCN(C)CC2)cc1Br 26.9%
CCCCn1c(SCC(=O)c2ccc(O)c(O)c2)nc2ccsc2c1=O 27.5%
CCOC(=O)c1[nH]c2ccc(F)cc2c1NC(=O)c1ccccc1C(=O)O 22.6%
Cc1ccc(/C=N/Nc2ccc(Cl)c(C(=O)O)c2)s1 6.67%
O=C(c1cccnc1)N1CCN(Cc2cccc(Br)c2)CC1 26.8%
COc1ccc(N=C2NC(=O)/C(=C/c3ccc(O)c(OC)c3)S2)cc1 19.7%
Oc1ccc(-c2csc(-c3cccnc3)n2)c(O)c1 14.8%
Cc1nc(N)sc1-c1ccccc1 20.1%
COc1ccc(NC(=O)c2cc3ccc(O)cc3o/c2=N\O)cc1 17.5%
COc1cc(/C=N/NC(=S)Nc2cccc(S(=O)(=O)N(C)C)c2)ccc1O 20.1%
O=C(Nc1n[nH]c(=S)s1)c1ccco1 29.1%
CCc1nc(Nc2ccc(O)cc2)c2oc3ccccc3c2n1 27.8%
CCCCCC(=O)Nc1cc(S(=O)(=O)O)cc2cc(S(=O)(=O)O)cc(O)c12 64.8%
